Compound activity as filed in PubChem BioAssay.
NRP1-CendR mod: modulators of CendR peptide binding to NRP-1, primary screen, biochemical, fluorescence polarization, uHTS; Neuropilin-1 (Homo sapiens), O14786; FAM-RPARPAR peptide binding to NRP-1; inhibition, % at 25 µM; hit rate 0.85% among 360,000; AID 602438, 2012;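 active = inhibition or corrected inhibition above about 18%, plus a signal ratio from 0.5 to 1.5, limit read from the data, passing the limit was not always enough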
ADAM17 inh: ADAM17 inhibitors, primary screen, biochemical, QFRET. recombinant ADAM17, EDANS/DABCYL FRET peptide cleavage. inhibition, % at 6.95 µM. hit rate 0.83% among 370,000;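 active = inhibition above the mean of compounds lying between control limits plus 3 SD, set per campaign, cut at about 8.5% in these data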;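 note: 0% = DMSO-only wells as the low control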
KLK7 zymogen act: proKLK7 zymogen activators, primary screen, biochemical, fluorescence intensity; activation, % at 7 µM; purified proKLK7, EDANS-DABCYL substrate fluorescence; 100% is mature enzyme control, 0% vehicle; Kallikrein-7 (Homo sapiens), P49862; hit rate 0.9% among 370,000;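 active = activation above the mean of all tested compounds plus 3 SD, computed per campaign excluding outliers beyond control limits, cut at about 13% in these data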
ADAM10 inh: human ADAM10 inhibitors, primary screen, biochemical, QFRET, HTS; Disintegrin and metalloproteinase domain-containing protein 10 (Homo sapiens), O14672; recombinant ADAM10, EDANS/DABCYL FRET peptide cleavage, 3 h; inhibition, % at 7 µM; hit rate 0.62% among 370,000; AID 720582, 2013;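 active = inhibition above a per-campaign cutoff equal to the mean of compounds falling between control-based bounds plus 3 SD, cut at about 20% in these data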;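 note: 0% = DMSO wells while the 100% control is not disclosed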
HGIII-sPLA2 inh: human group III sPLA2 inhibitors, primary screen, biochemical, QFRET, BODIPY PC-A2 liposome substrate; QFRET BODIPY PC-A2 liposome hydrolysis, fluorescence; inhibition, % at 12.2 µM; hit rate 0.56% among 370,000; Group 3 secretory phospholipase A2 (Homo sapiens), Q9NZ20; AID 743126, 2013;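 active = inhibition above mean plus 3 SD of compounds lying within the high and low control bounds, cut at about 19% in these data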;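 note: 0% = median of test compound wells and 100% = no enzyme DMSO wells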
Starred values were filed as active, the others as inactive; . = no result given. In the library only some 3.4% were active in any assay of this set; here they are far more common.

SMILES	NRP1-CendR mod	ADAM17 inh	KLK7 zymogen act	ADAM10 inh	HGIII-sPLA2 inh
COCCN(C(=O)CN1CCCc2ccccc21)c1c(N)n(Cc2ccccc2)c(=O)[nH]c1=O	26*	-5	-1	-3	-1
COc1ccc(Nc2nc3c(C)cccc3cc2C#N)cc1	38*	0	0	2	-2
C/C=C/C=C/C(=O)N1C[C@H](C)N(C)C[C@H]1C	.	-4	0	-5	18
O=S(=O)(/N=C(\c1ccccc1)N1CCOCC1)c1cccs1	27*	0	0	8	8
CCN(CC)C(=O)c1cccc(-c2csc(C(NC(C)=O)c3cccc(OC)c3)n2)c1 (stereo unspecified)	22*	-1	0	-15	-8
CC(C)NC(=O)N(C)C[C@H]1Oc2ccc(NC(=O)Nc3ccc(C(F)(F)F)cc3)cc2C(=O)N([C@H](C)CO)C[C@@H]1C	8	1	0	-1	-18
CC(=O)c1cc(-c2ccc3[nH]ccc3c2)c(=O)n2c1CCC2	.	1	0	3	-7
O=S(=O)(c1ccccc1)c1cnc(-c2cccnc2)nc1-c1ccc(Cl)c(Cl)c1	20*	3	0	5	3
CC(=O)N1CCN(c2ccc(N3CCN(Cc4ccccc4)[C@@H](C)C3)c(C)c2)[C@H](C)C1	.	-6	2	-17	12
CCOC(=O)c1ccc2ncc(C(=O)OCC)c(NCCN(C)C)c2c1	60*	-110	10	-387	-6
CSc1ccc(C2=CC(=O)C[C@H](c3ccc(Cl)cc3)C2)cc1	28*	-1	-1	-3	3
Oc1ccc(Cl)cc1Cc1cc(Cl)ccc1O	-5	8	-1	26*	-68
CSc1ccccc1NC(=O)CN(C)C(=O)COc1cccc2cccnc12	27*	3	0	-8	-4
COc1cccc(/C=N/NC(=O)c2ccc(=O)[nH]n2)c1O	-2	-6	0	-5	-14
CCN1CCN(c2ncc(C(=O)Nc3cc(Cl)c(OC)cc3OC)c3ccccc23)CC1	-17	-2	0	-5	-7
Cc1[nH]c2ccccc2c1Cc1n[nH]c(=S)o1	-10	-1	0	-7	11
CCCC[C@H]1C2CC(OC(=O)Nc3ccc(C(F)(F)F)cc3)C(C2)[C@H]2CCCCN21 (stereo partly specified)	.	-8	0	-7	3
CCOc1cnc(-c2c(-c3c(Cl)cccc3Cl)noc2C)o1	27*	-2	0	3	-6
CN(C)CCCOC(=O)c1cc2ccccc2o1	24*	-1	0	-17	-4
O=C(c1ccc(Cl)c(Cl)c1)N1CCC(=O)N(C(COCc2cccc(Cl)c2)Cc2ccccc2)CC1 (stereo unspecified)	6	13*	1	29*	-13
O=C(Nc1nnc(SCc2ccccc2)s1)C1=COCCO1	24*	0	-1	-8	-18
Cc1ccc(SC[C@H](c2ccccc2)N2CCN(CC(C)C)CCC2=O)cc1	33*	-6	0	2	5
Cc1onc(-c2ccccc2)c1C(=O)NC(=S)NNC(=O)c1ccncc1	-5	-3	0	-12	19
O=C1N/C(=C/c2cccn2-c2ccc(F)cc2)C(=O)N1Cc1ccccc1F	43*	3	-31	5	-1
CCCN(CCC)CCNC(=O)c1cc2c(-c3ccc(Cl)cc3)nn(C)c2s1	5	-131	4	-339	-5
COc1ccc(NC(=O)NCCc2ccc(Cl)cc2)cc1OC	0	5	0	-4	2
C[C@H]1[C@@H](O)CC[C@@]23CCCN2C(=O)CCC[C@@H]13	.	-3	.	-6	-1
CCOC(=O)C1=NOC(C(=O)Nc2nccs2)(C(=O)C2CC2)C1 (stereo unspecified)	.	1	-1	1	1
O=C(C1CCCN1S(=O)(=O)c1ccc(Cl)s1)N1CCN(c2ccccc2)CC1 (stereo unspecified)	.	4	-1	-6	0
CCO[C@@H]1OC(C(=O)NCc2ccccc2)=C[C@H](C)[C@H]1CCCO	26*	1	0	5	6
